ASM inhibitor = human S-ASM enzyme inhibition; placental ASM, HMU-PC fluorogenic substrate, 60 min; Potency, µM (titrated, usually from 57.5 µM), for the others: top-dose activity change, negative = inhibition, hits mostly inhibitors; P17405; 340,000 tested, 0.006% active; note: potency is the fitted concentration of half-maximal effect
Target sequence (P17405 47-631 limits assumed): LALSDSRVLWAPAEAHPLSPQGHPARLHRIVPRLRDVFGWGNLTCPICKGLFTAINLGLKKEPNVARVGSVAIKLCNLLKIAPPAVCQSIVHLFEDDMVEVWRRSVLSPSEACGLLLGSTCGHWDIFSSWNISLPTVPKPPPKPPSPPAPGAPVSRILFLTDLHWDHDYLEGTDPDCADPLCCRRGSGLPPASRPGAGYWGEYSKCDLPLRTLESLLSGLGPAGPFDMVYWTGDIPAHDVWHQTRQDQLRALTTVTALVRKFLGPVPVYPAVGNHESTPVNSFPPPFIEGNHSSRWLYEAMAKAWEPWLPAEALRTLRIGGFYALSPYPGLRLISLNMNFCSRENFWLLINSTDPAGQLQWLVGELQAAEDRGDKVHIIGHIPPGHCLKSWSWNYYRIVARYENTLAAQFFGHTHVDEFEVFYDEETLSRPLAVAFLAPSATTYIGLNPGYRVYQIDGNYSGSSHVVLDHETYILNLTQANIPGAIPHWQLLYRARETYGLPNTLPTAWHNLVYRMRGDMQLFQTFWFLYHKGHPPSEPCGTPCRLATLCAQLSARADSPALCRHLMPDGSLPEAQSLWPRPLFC
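HMU-PC0 cleavage (9 uM final) by human placental ASM, 60 min at 37 °C following 10 min compound exposure at RT; stopped at pH 10, fluorescence Ex 386/Em 447 nm.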
TDP1 cell CPT = DT40-hTDP1 cell growth loss with CPT. 420,000 tested, 12% active. chicken DT40 Tdp1-/-;hTDP1 cells + 20 nM CPT, ATP luminescence, 48 h. AID 686979. Potency, µM (doses to about 46.2 µM), for the others: at the top dose activity change, negative = growth inhibition, usual class: inhibitors; note: potency is the fitted concentration of half-maximal effect; % is set by controls: 0 for no effect and ±100 for the full control effect; nearly all actives have a fitted effect of over 55% in size
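Cell growth measured by CellTiter-Glo luminescence after a minimum 48 h, 37 C compound exposure with 20 nM CPT in Tdp1-knockout DT40 cells stably expressing hTDP1, seeded 400/well; qHTS titration format.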
DT40 TDP1 no CPT = qHTS for Inhibitors of human tyrosyl-DNA phosphodiesterase 1 (TDP1): qHTS in cells in absence of CPT. DT40 Tdp1-/- hTDP1 cells, no CPT, ATP luminescence, 48 h. Potency, µM (top dose mostly 46.2 µM), inactives show at the highest dose activity change, negative = growth inhibition, usual class: inhibitors. 420,000 tested, 15% active; note: potency is the fitted concentration of half-maximal effect; % is set by controls: 0 for no effect and ±100 for the full control effect; nearly all actives have a fitted effect of over 55% in size
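No-CPT arm: Tdp1-/-;hTDP1 DT40 cells (400/well) plus compounds, incubated ≥48 hr at 37 °C. Readout CellTiter-Glo luminescence.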
HepG2 viability = kills HepG2 cells in TGF-b inhibitor counter-screen. HepG2 CAGA-GFP viability, ATP luminescence, 18 h. Potency, µM (series often up to 46.1 µM), for the others: top-dose activity change, negative = cytotoxicity, hits mostly cytotoxic. 410,000 tested, 0.76% active; note: potency is the fitted concentration of half-maximal effect
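CellTiter-Glo luminescence gave cytotoxicity after 18 hours at 37 degrees C. The cells were HepG2 CAGA-GFP in 1% FBS DMEM, stimulated with 500 pg/mL TGF-beta after compound addition. %Activity was normalised to no-cell wells (complete cell-killing) and DMSO (no toxicity), and curves were fitted and classified.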
TGFb SMAD3 inh = blocks TGF-b signaling. Potency, µM (top dose mostly 46.1 µM), for inactives: at the top dose activity, negative = inhibition, actives largely listed as inhibitors. HepG2 CAGA-GFP TGF-b/SMAD3 reporter, GFP fluorescence, 18 h; TGF-beta stimulated, 500 pg/mL final. 410,000 tested, 1.2% active; note: potency is the fitted concentration of half-maximal effect; % is set by controls: 0 for no effect and ±100 for the full control effect; nearly all actives have a fitted effect of over 65% in size
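HEPG2 CAGA-GFP, 1000 cells/well; 2 h settle, 37 C; cpd via pin tool; TGF-b 500 pg/mL final; 18 h, 37 C; GFP imaging ex488/em500-530; %Activity normalised to -TGF-b and +DMSO controls; CRC fit, curve class.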
IL1B secr inh = blocks inflammasome-driven IL-1 beta release; THP-1 LPS/ATP IL-1B secretion, AlphaLISA, 16 h; hits give low values; activity change, % at 57.5 µM; 360,000 tested, 4.7% active; AID 743279; in the data active = activity change below about -50%; inconclusive = mostly about -30% to -49%; note: % is set by controls: 0 for no effect and ±100 for the full control effect
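THP-1 cells pretreated 1 hr with compounds (up to 57.5 uM final), then stimulated with LPS (250 ng/mL final) plus ATP (1.25 mM final); secreted IL-1B measured by AlphaLISA after 16 hr, decreased signal indicating inhibition.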
* = called active by the depositor; i = inactive; ? = inconclusive; . = no result shown; [ ] = another dose, or the depositor's remark. Sampled rows, rich in hits. Any-hit rate of the full collection: about 19%. Unless noted, calls come from the whole dose curve; as a rule, active = well fitted curve in the direction sought with a large enough effect; inconclusive = small, poorly fitted or top-dose-only effect, or another doubt; inactive = no such curve, though single readings can be large; an effect the other way counts as inactive or inconclusive.

SMILES | ASM inhibitor | TDP1 cell CPT | DT40 TDP1 no CPT | HepG2 viability | TGFb SMAD3 inh | IL1B secr inh
CCOC(=O)C1(CCOc2ccccc2)CCN(Cc2cccc(OC)c2)CC1 | -4% | 23µM* | 15µM* | -25% | ? | -8
NC(Cc1ccccc1)c1csc(Nc2ccc(C(F)(F)F)cn2)n1 (configuration not stated) | . | 21µM* | 21µM* | -84% | ? | -53*
CCOC(=O)Cn1nnnc1CN(CCc1ccccc1)Cc1cc2cc(CC)ccc2[nH]c1=O | -8% | 18µM* | ? | -49% | ? | 10
CS(=O)c1ccccc1-c1nc(-c2cc(C(F)(F)F)cc(C(F)(F)F)c2)no1 (configuration not stated) | -4% | 10µM* | 13µM* | -19% | 6% | 6
COc1ccc(-c2cc(C(F)(F)F)nc(SCC(=O)N3CCCCC3C)n2)cc1OC (configuration not stated) | . | ? | ? | -1% | 3% | .
Cc1c(Cl)ccc(S(=O)(=O)N2CCN(C)CC2)c1Cl | . | -8% | -23% | -14% | -5% | 2
CC(=O)Nc1ccc(S(=O)(=O)N(C)CC(=O)OC(C)C(=O)N(C)Cc2ccccc2)cc1 (configuration not stated) | -1% | 13% | -5% | 11% | ? | 15
CCOc1cccc(C(=O)NC(=S)Nc2ccc(N3CCN(CC)CC3)cc2)c1 | -7% | ? | 23µM* | 3% | 0% | ?
Cc1ccc(-c2cc(C(=O)Nc3ccc(S(=O)(=O)N4CC(C)OC(C)C4)cc3)[nH]n2)c(O)c1 (configuration not stated) | -2% | 16µM* | ? | -14% | -28% | -22
Cc1ccc(NC(=O)COc2ccc3oc4c(c3c2)CCCC4)cc1C | . | -26% | -27% | 2% | 9% | .
CCOC(=O)c1ccc(NC(=O)c2ccc(=O)n(Cc3cccc(C)c3)c2)cc1 | . | 21µM* | 16µM* | -41% | -18% | .
Cc1ccc(NC(=O)CCc2nc3ccccc3s2)c(O)c1 | -6% | -6% | ? | -11% | -10% | 22
O=C(Nc1ccc(Br)cc1F)c1ccc2nc(CCc3ccccc3)oc2c1 | . | 7.3µM* | 12µM* | 0% | 21% | .
CCn1c(C)nc2cc(C#N)ccc21 | 1% | -7% | 0% | 2% | 0% | 19
Cc1cccc(-n2c(C)nc3cc(C(=O)NC4CCCCCC4)ccc32)c1 | . | 13µM* | 23µM* | -24% | 12% | .
COc1cc2c(c(OC)c1OC)-c1ccc(NC(=O)c3ccc(F)cc3)c(=O)cc1[C@@H](NC(C)=O)CC2 | ? | 8.2µM* | 7.3µM* | -15% | ? | 14
Cc1cccc(CN2C(=O)c3ccccc3Sc3ccc(C(=O)N4CCCC4)cc32)c1 | . | ? | ? | -36% | ? | .
COc1ccc(N2CCN(C(=O)CN3CCN(C(c4ccccc4)c4ccccc4)CC3)CC2)cc1 | 3% | ? | 23µM* | -2% | ? | -15
COCCNC(=O)CN1C(=O)NC2(CCCCCC2)C1=O | 4% | -11% | 5% | -12% | 9% | 12
CCc1ccccc1NC(=O)C1CCCC1 | -1% | -2% | 0% | -27% | 0% | 11
COc1cccc(NC(=O)c2ccc(CN3CCc4ccccc4C3)cc2)c1 | 1% | 16µM* | ? | -52% | ? | ?
Cc1ccnc(NC(=O)c2cnc(Cl)c(Cl)c2)c1 | 2% | -4% | -21% | -12% | -6% | -5
[N-]=[N+]=NC1CC(CO)OC1n1ccc(=O)[nH]c1=O (configuration not stated) | 0% | 16% | -5% | -27% | 30% | 6
Cc1c(C)n(Cc2ccc(Cl)cc2)c2ccc(C(=O)NCCN3CCOCC3)cc12 | -19% | ? | ? | -28% | -15% | 0
CCN(CC)c1ccc(CN(C(=O)Cc2coc3ccc(C)cc23)C2CCS(=O)(=O)C2)cc1 (configuration not stated) | . | ? | 23µM* | -27% | ? | .
SMILES | ASM inhibitor | TDP1 cell CPT | DT40 TDP1 no CPT | HepG2 viability | TGFb SMAD3 inh | IL1B secr inh
O=C(NCC1CCN(c2ccc(S(=O)(=O)N3CCOCC3)cc2)CC1)Nc1ccccc1 | 3% | ? | 23µM* | -16% | -25% | 0
COc1ccc(Br)cc1-c1noc(-c2ccccc2F)n1 | -2% | -5% | 2% | 0% | -9% | 14
Cc1c(C(=O)NCCc2ccc(Cl)cc2)cccc1-n1cnc2cccnc21 | . | 15µM* | 13µM* | 4% | 0% | .
CCN(C(=O)CSc1nnc(-c2ccncc2)n1Cc1ccccc1)C1CCS(=O)(=O)C1 (configuration not stated) | 9% | 13% | 6% | 0% | -3% | 7
COc1cc(OC)cc(C2=Cc3ccccc3C(CC(C)=O)N2c2ccc(-c3cccs3)cc2)c1 (configuration not stated) | . | ? | 21µM* | . | . | 18
CCOc1cc2[nH]c(=O)n(CCCCC(=O)N3CCN(c4ccc(OC)cc4)CC3)c(=O)c2cc1OCC | . | 16µM* | 9.2µM* | 5% | 14% | .
O=C(c1ccc([N+](=O)[O-])cc1)N1CCc2ccccc2C1 | 0% | -14% | -14% | -9% | 6% | -4
CCOc1ccccc1OCC(=O)NC1CCCCC1 | 3% | 0% | -10% | -2% | -17% | 22
CCN(C[C@H]1N[C@@](Cc2ccccc2)(C(=O)OC)[C@H]2C(=O)N(C)C(=O)[C@@H]12)S(=O)(=O)c1ccc(C(C)(C)C)cc1 | 23% | ? | 18µM* | 6% | -2% | 11
O=C(CSc1nc2ccccc2c(=O)n1-c1ccccc1Cl)NCC1CCCO1 (configuration not stated) | 2% | -3% | -23% | 8% | 15% | -1
CCOC(CCNC(=O)c1cn(CCOC)c(=O)c2c1c1ccccc1n2C)OCC | 10% | 4% | -1% | -1% | 10% | 22
CCOC(=O)C1=C(CSc2nc3ccccc3s2)NC(=O)NC1c1cccc([N+](=O)[O-])c1 (configuration not stated) | -1% | 18µM* | ? | -36% | -14% | -17
COc1ccc2oc(-c3ccc(C)c(NC(=O)c4cccnc4)c3)nc2c1 | . | -14% | 1% | -4% | 0% | .
CC(C)CN(C(=O)C1CCC1)c1c(N)n(Cc2ccccc2)c(=O)[nH]c1=O | 10% | -9% | 1% | -8% | -5% | -9
COc1ccc(CNCC(O)(c2ccccc2)c2ccc(F)cc2)cc1OC (configuration not stated) | 0% | ? | 15µM* | -22% | 3% | -88*
